Data published in the supplement of paper PMC6555819.

These sequences were tested on THRa:RXRa (NR concentration 90 nM, RXRa partner concentration 90 nM) (assay: PBM binding z-score (relative to random genomic background probes); higher = stronger binding; sequences stand for … in GC…GCGATTGACAGCGTAGAATGAAGG).
How it was run: (§1)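 Random background probes are the reference for binding z-scores. These scores derive from regression-normalized fluorescence on custom Agilent 4×180K protein-binding microarrays incubated 1 h with ligand-free nuclear receptor dimers. Binding was detected with antibodies against each partner (one per run).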

Sequence	PBM binding z-score
TGTCAAAGTTCAAAGGTAAAGTAAGTATCCACAC	3.08
CGAACTAGCTCAGAACAGGACAGTGAAGGATGAT	-0.173
GATACAGGGTCAGCTAGAGGCAAGAGTATGGAAA	2.8
GGAACGAGGGCATTCGAGTTAATAGCATGGCGAT	3.22
TGTGCTAGGTCAACGATGGTCAGCTAATCTGCTA	3
ATACCAAGGTGATCGTGAGGTGGTTGATACTAAC	1.61
CCTTACGGGTCACGAGGTTATAACACGACGAGCG	3.79
CCTAGCAGGCCAATCTCGGTCACTCAAGGCTTGA	1.92
ACTAGCACGCCAAGTTTGGGTCACTCAAACAAAG	2.02
TCATAAAGGTAAATGCTAGGTGAAAGTCCGATCT	2.03
CGAACGAGGGCATGAGTAGATAGCAAATGCCGAT	0.742
TCCTATAGGTAAACAGGTGAAAGTCCGTAAGTTA	0.77
CCTATTAGTTGACCATAAGGGCAACGGAAGCTCG	1.84
TAGCCTACGTCATGGGCCAGTATACCACGCGAAC	-0.335
TCTGCTAGGTCAACTATGGTCAGCTAATCTGCTA	3.87
TCTTGTAGATCACTAGAGGTTAAGAAAGTGCGCT	2.43
TCTAGTTGGTCAAAGGTCACAGACTCGAAATGCG	4.16
CGACCTAGGTCAGAACAGGACAGTGAAGGATGAT	3.83
CCGGCTGGGGCATAAGGTTACCATAAGCCAGCCC	1.93
CCTACTGGGCCAAAGGTTATTGATTCCAATGCTC	1.13

Sequence	PBM binding z-score
TAGCCTAGGTCATTCTGGGGCCAGTATAGAAAGC	3.62
GCGAATGGGGCATCAGCAGGTTACCATAACTTAA	0.795
CCCGAAAGGTCGTGCTCAGGTGAGTATACCAAAC	4.1
ACTTACGGGTCAACGAGGTTGTAGCACGCGTATA	3.38
ATCTCCAGGTAAAAGTTCAGTGAATCCCGAGGAT	1.57
TGAATGAGGTTAAAGACCAGGGAACGTGGCGTCG	2.14
GCTAGCAGGCCATTTGGCTCACTCAATGACGGGC	-1.69
TCATATCGGTAAATGCTAGGTGAAAGTCCGATCT	0.889
AATACAGGGTCATCGTAGGACAGAGTACGCACAG	4.82
CCTACTGGGCCATTCAGAGGTCATTCATCATATG	3.14
GTACCAAGGTGAATAGGTGGTTGATGAGTAGGCG	1.3
GCTCGGAGGACAAGTTCAGAGCTTTGTCCGTAGA	1.27
TGTCAAAGTTCAAAGGTAACGTAGGTATCCACAC	3.05
GATACAGTGTCAGCTAGAGGCCAGAGTATGGAAA	0.131
GATACAGGGTCTGCTAGAGGCCAGAGTATGGAAA	-0.093
TTACCAAGGTGAGCTGAGGCCGTTGATCCAACTC	3.6
ACTATTAGTTGAGACGAGGGCAACCGATAGGTTG	2.7
TCTTGTAGATGAAGCAGGTTAAGAAAGCCTGAGT	-0.0515
AGTCAAAGTTCATGTAGGTAACGTAAGATATGCT	2.65

The sequences below were run on THRa homodimer (NR concentration 90 nM) in the same assay as above.
How it was run: as §1

Sequence	PBM binding z-score
TGTCAAAGTTCAAAGGTAAAGTAAGTATCCACAC	-0.134
CGAACTAGCTCAGAACAGGACAGTGAAGGATGAT	-0.29
GATACAGGGTCAGCTAGAGGCAAGAGTATGGAAA	0.438
GGAACGAGGGCATTCGAGTTAATAGCATGGCGAT	-0.196
TGTGCTAGGTCAACGATGGTCAGCTAATCTGCTA	0.529
ATACCAAGGTGATCGTGAGGTGGTTGATACTAAC	0.979
CCTTACGGGTCACGAGGTTATAACACGACGAGCG	0.991
CCTAGCAGGCCAATCTCGGTCACTCAAGGCTTGA	-0.183
ACTAGCACGCCAAGTTTGGGTCACTCAAACAAAG	0.988
TCATAAAGGTAAATGCTAGGTGAAAGTCCGATCT	0.511
CGAACGAGGGCATGAGTAGATAGCAAATGCCGAT	-0.437
TCCTATAGGTAAACAGGTGAAAGTCCGTAAGTTA	0.418
CCTATTAGTTGACCATAAGGGCAACGGAAGCTCG	1.47
TAGCCTACGTCATGGGCCAGTATACCACGCGAAC	-0.4
TCTGCTAGGTCAACTATGGTCAGCTAATCTGCTA	0.915
TCTTGTAGATCACTAGAGGTTAAGAAAGTGCGCT	-0.317
TCTAGTTGGTCAAAGGTCACAGACTCGAAATGCG	1.98
CGACCTAGGTCAGAACAGGACAGTGAAGGATGAT	0.505
CCGGCTGGGGCATAAGGTTACCATAAGCCAGCCC	0.912
CCTACTGGGCCAAAGGTTATTGATTCCAATGCTC	-0.123

Sequence	PBM binding z-score
TAGCCTAGGTCATTCTGGGGCCAGTATAGAAAGC	0.956
GCGAATGGGGCATCAGCAGGTTACCATAACTTAA	0.03
CCCGAAAGGTCGTGCTCAGGTGAGTATACCAAAC	1.71
ACTTACGGGTCAACGAGGTTGTAGCACGCGTATA	0.417
ATCTCCAGGTAAAAGTTCAGTGAATCCCGAGGAT	0.432
TGAATGAGGTTAAAGACCAGGGAACGTGGCGTCG	0.297
GCTAGCAGGCCATTTGGCTCACTCAATGACGGGC	-1.04
TCATATCGGTAAATGCTAGGTGAAAGTCCGATCT	0.553
AATACAGGGTCATCGTAGGACAGAGTACGCACAG	1.71
CCTACTGGGCCATTCAGAGGTCATTCATCATATG	1.51
GTACCAAGGTGAATAGGTGGTTGATGAGTAGGCG	0.799
GCTCGGAGGACAAGTTCAGAGCTTTGTCCGTAGA	-0.148
TGTCAAAGTTCAAAGGTAACGTAGGTATCCACAC	-0.392
GATACAGTGTCAGCTAGAGGCCAGAGTATGGAAA	-0.254
GATACAGGGTCTGCTAGAGGCCAGAGTATGGAAA	-0.687
TTACCAAGGTGAGCTGAGGCCGTTGATCCAACTC	0.533
ACTATTAGTTGAGACGAGGGCAACCGATAGGTTG	0.226
TCTTGTAGATGAAGCAGGTTAAGAAAGCCTGAGT	-0.455
AGTCAAAGTTCATGTAGGTAACGTAAGATATGCT	-0.0581
